Measurements: PubChem BioAssay (EPA / NIEHS)
Activity calls are given as the source filed them. Rule for the calls: active = hit-call score of the fitted dose curve at least 0.9, where 1 is the maximum; inactive = score below 0.9.

How the values were obtained:
Conditions in all cases: mRNA level, 48 h; actives raise or lower the signal
[1] = read-out: Cytochrome P450 3A4 (Homo sapiens) (UniProt P08684); assay: LTEA_HepaRG_CYP3A4: Life Technologies and Expression Analysis (LTEA) Assay for CYP3A4 using HepaRG (AID 2283487)
In short: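 CYP3A4 transcript measured by TaqMan qRT-PCR and normalized to three housekeeping genes after 48 h chemical exposure of human HepaRG cells. Top concentration 100 uM, half-log steps, 0.5% DMSO vehicle; gain or loss fitted against DMSO baseline.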

[2] = read-out: DNA damage-inducible transcript 3 (DDIT3), DDIT3 (gene 1649); assay: LTEA_HepaRG_DDIT3: Life Technologies and Expression Analysis (LTEA) Assay for DNA damage-inducible transcript 3 (DDIT3) using HepaRG (AID 2283488)
In short: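 Eight-point concentration-response (100 uM highest, half-log dilutions) in HepaRG, 48 h, duplicate wells. Endpoint: qRT-PCR mRNA, normalized (ACTB, GAPDH, POLR2A), bidirectional fitting with DMSO as baseline.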

[3] = read-out: Pro-epidermal growth factor (Homo sapiens) (UniProt P01133); assay: LTEA_HepaRG_EGF: Life Technologies and Expression Analysis (LTEA) Assay for Epidermal growth factor (EGF) using HepaRG (AID 2283489)
In short: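 EGF transcript measured by Fluidigm TaqMan qRT-PCR with three housekeeping genes for normalization, 48 h after dosing HepaRG cultures in duplicate (top 100 uM, half-log steps, 0.5% DMSO vehicle). Gain or loss relative to DMSO fitted.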

[4] = read-out: Early growth response protein 1 (EGR1) transcription factor, EGR1 (gene 1958); assay: LTEA_HepaRG_EGR1: Life Technologies and Expression Analysis (LTEA) Assay for Early growth response protein 1 (EGR1) transcription factor using HepaRG (AID 2283490)
In short: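 EGR1 expression change in human HepaRG after 48 h chemical exposure, assessed by housekeeping-normalized qRT-PCR; concentration-response up to 100 uM, fitted in both directions against DMSO controls.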

[5] = read-out: Ezrin (EZR), EZR (gene 7430); assay: LTEA_HepaRG_EZR: Life Technologies and Expression Analysis (LTEA) Assay for Ezrin (EZR) using HepaRG (AID 2283491)
In short: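 HepaRG, 48 h chemical exposure, 8-pt half-log series from 100 uM, 0.5% DMSO vehicle, duplicates. Read-out: EZR mRNA by TaqMan qRT-PCR (Fluidigm array), housekeeping-normalized; bidirectional curve fit vs DMSO baseline.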

[6] = read-out: Cytochrome P450 3A7 (Homo sapiens) (UniProt P24462); assay: LTEA_HepaRG_CYP3A7: Life Technologies and Expression Analysis (LTEA) Assay for CYP3A7 using HepaRG (AID 2283492)
In short: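 CYP3A7 transcript measured by qRT-PCR (ACTB, GAPDH, POLR2A normalization) after 48 h chemical exposure of HepaRG cells in duplicate. Eight half-log concentrations, maximum 100 uM, 0.5% DMSO vehicle; bidirectional curve fitting against DMSO baseline.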

[7] = read-out: CYP3A5 (gene 1577); assay: LTEA_HepaRG_CYP3A5: Life Technologies and Expression Analysis (LTEA) Assay for CYP3A5 using HepaRG (AID 2283493)
In short: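 Readout was CYP3A5 mRNA by qRT-PCR. HepaRG cultures were exposed for 48 h in serum-free induction medium to chemicals at up to 100 uM, and responses were fitted in both directions relative to DMSO vehicle.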

[8] = read-out: Fatty Acid-Binding Protein 1 (FABP1), FABP1 (gene 2168); assay: LTEA_HepaRG_FABP1: Life Technologies and Expression Analysis (LTEA) Assay for Fatty Acid-Binding Protein 1 (FABP1) using HepaRG (AID 2283494)
In short: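 Values reflect bidirectional concentration-response fitting of FABP1 mRNA change against 0.5% DMSO controls. Human HepaRG cultures received eight half-log doses (top 100 uM) for 48 h; expression quantified by TaqMan qRT-PCR with housekeeping-gene normalization.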

[9] = read-out: Cytochrome P450 4A22 (Homo sapiens) (UniProt Q5TCH4); assay: LTEA_HepaRG_CYP4A22: Life Technologies and Expression Analysis (LTEA) Assay for Cytochrome P450 4A22 (CYP4A22) using HepaRG (AID 2283495)
In short: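 Gene expression measured by qRT-PCR against three housekeeping genes (ACTB, GAPDH, POLR2A), with gain or loss fitted relative to 0.5% DMSO vehicle. HepaRG cultures received 48 h chemical treatment, top concentration 100 uM, half-log steps, duplicate wells.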

[10] = read-out: Cytochrome P450 7A1 (Homo sapiens) (UniProt P22680); assay: LTEA_HepaRG_CYP7A1: Life Technologies and Expression Analysis (LTEA) Assay for Cytochrome P450 7A1 (CYP7A1) using HepaRG (AID 2283496)
In short: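 Using 0.5% DMSO as vehicle and baseline, chemicals were tested in duplicate over an 8-point range from 100 uM on HepaRG cells for 48 h; qRT-PCR signals were normalised to ACTB, GAPDH and POLR2A.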

[11] = read-out: Glutathione S-Transferase (GSTA2), GSTA2 (gene 2939); assay: LTEA_HepaRG_GSTA2: Life Technologies and Expression Analysis (LTEA) Assay for Glutathione S-Transferase (GSTA2) using HepaRG (AID 2283497)
In short: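 Oxidative-stress marker GSTA2 is quantified by TaqMan qRT-PCR in HepaRG cultures treated 48 h across an eight-point range to 100 uM. Expression is normalized to endogenous controls and compared with 0.5% DMSO vehicle.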

[12] = read-out: Glutamate-cysteine ligase catalytic (GCLC), GCLC (gene 2729); assay: LTEA_HepaRG_GCLC: Life Technologies and Expression Analysis (LTEA) Assay for Glutamate-cysteine ligase catalytic (GCLC) using HepaRG (AID 2283498)
In short: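 Oxidative-stress marker GCLC is measured as mRNA change in human HepaRG liver cells after 48 h chemical treatment in 0.5% DMSO, eight concentrations from 100 uM. Activity is fitted bidirectionally against vehicle.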

[13] = read-out: growth arrest and DNA damage 45 (GADD45G), GADD45G (gene 10912); assay: LTEA_HepaRG_GADD45G: Life Technologies and Expression Analysis (LTEA) Assay for growth arrest and DNA damage 45 (GADD45G) using HepaRG (AID 2283499)
In short: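 GADD45G transcript level by qRT-PCR (housekeeping-normalized: ACTB, GAPDH, POLR2A) after 48 h chemical treatment of a single HepaRG lot in serum-free induction medium; eight-point half-log series up to 100 uM in 0.5% DMSO, duplicates, up- or down-regulation scored.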

[14] = read-out: Glutamate-cysteine ligase regulatory (GCLM), GCLM (gene 2730); assay: LTEA_HepaRG_GCLM: Life Technologies and Expression Analysis (LTEA) Assay for Glutamate-cysteine ligase regulatory (GCLM) using HepaRG (AID 2283500)
In short: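 In this multiplexed HepaRG gene-expression assay, GCLM mRNA change after 48 h treatment (8 concentrations, max 100 uM) was scored against DMSO by bidirectional curve fitting.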

[15] = read-out: Glutathione S-transferase M3 (GSTM3), GSTM3 (gene 2947); assay: LTEA_HepaRG_GSTM3: Life Technologies and Expression Analysis (LTEA) Assay for Glutathione S-transferase M3 (GSTM3) using HepaRG (AID 2283501)
In short: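 GSTM3 transcript levels came from Fluidigm TaqMan qRT-PCR normalized to three housekeeping genes, fitted in both directions against DMSO. HepaRG cultures received chemicals for 48 h in serum-free induction medium (0.5% DMSO), 8 half-log concentrations up to 100 uM, duplicate.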

[16] = read-out: Heat shock 70 kDa protein 1 (HSPA1A), gene 3303; assay: LTEA_HepaRG_HSPA1A: Life Technologies and Expression Analysis (LTEA) Assay for Heat shock 70 kDa protein 1 (HSPA1A) using HepaRG (AID 2283502)
In short: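 An oxidative-stress marker readout: HepaRG cells treated 48 h in duplicate with an eight-point series (highest 100 uM) had HSPA1A mRNA quantified by TaqMan qRT-PCR. Activity was fitted in both directions using 0.5% DMSO as baseline.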

[17] = read-out: Hypoxia-inducible factor 1-alpha (Homo sapiens) (UniProt Q16665); assay: LTEA_HepaRG_HIF1A: Life Technologies and Expression Analysis (LTEA) Assay for Hypoxia-inducible factor 1 (HIF1A) Trancription factor using HepaRG (AID 2283503);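 note: HIF1A transcript by TaqMan qRT-PCR normalized to ACTB GAPDH and POLR2A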
In short: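 Gain- or loss-of-signal HIF1A mRNA changes are fitted against a DMSO baseline. HepaRG cultures receive eight concentrations, highest 100 uM, for 48 h in serum-free induction medium with 0.5% DMSO.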

[18] = read-out: 3-Hydroxy-3-Methylglutaryl-CoA Synthase 2 (HMGCS2), HMGCS2 (gene 3158); assay: LTEA_HepaRG_HMGCS2: Life Technologies and Expression Analysis (LTEA) Assay for 3-Hydroxy-3-Methylglutaryl-CoA Synthase 2 (HMGCS2) using HepaRG (AID 2283504)
In short: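 Readout is HMGCS2 transcript by qRT-PCR, housekeeping-normalised (ACTB/GAPDH/POLR2A) and fitted bidirectionally against 0.5% DMSO. Differentiated HepaRG cells received chemicals 48 h, duplicate wells, eight half-log concentrations topping at 100 uM.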

[19] = read-out: HGF (gene 3082); assay: LTEA_HepaRG_HGF: Life Technologies and Expression Analysis (LTEA) Assay for Hepatocyte Growth Facto (HGF) using HepaRG (AID 2283505)
In short: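 HGF transcript was quantified by TaqMan qRT-PCR against three housekeeping genes after 48 h treatment of HepaRG cells. Exposure ran in duplicate over eight half-log steps topping at 100 uM in 0.5% DMSO vehicle.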

[20] = read-out: Insulin Like Growth Factor 1 (IGF1), IGF1 (gene 3479); assay: LTEA_HepaRG_IGF1: Life Technologies and Expression Analysis (LTEA) Assay for Insulin Like Growth Factor 1 (IGF1) using HepaRG (AID 2283506)
In short: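 Endpoint: IGF1 mRNA change by qRT-PCR, housekeeping-normalized, fitted bidirectionally relative to 0.5% DMSO vehicle. Human HepaRG cells were treated 48 h in serum-free induction medium, eight half-log concentrations topping at 100 uM.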

Measured: AC50

Sequence of Cytochrome P450 3A7 (Homo sapiens) (P24462 whole entry, looked up): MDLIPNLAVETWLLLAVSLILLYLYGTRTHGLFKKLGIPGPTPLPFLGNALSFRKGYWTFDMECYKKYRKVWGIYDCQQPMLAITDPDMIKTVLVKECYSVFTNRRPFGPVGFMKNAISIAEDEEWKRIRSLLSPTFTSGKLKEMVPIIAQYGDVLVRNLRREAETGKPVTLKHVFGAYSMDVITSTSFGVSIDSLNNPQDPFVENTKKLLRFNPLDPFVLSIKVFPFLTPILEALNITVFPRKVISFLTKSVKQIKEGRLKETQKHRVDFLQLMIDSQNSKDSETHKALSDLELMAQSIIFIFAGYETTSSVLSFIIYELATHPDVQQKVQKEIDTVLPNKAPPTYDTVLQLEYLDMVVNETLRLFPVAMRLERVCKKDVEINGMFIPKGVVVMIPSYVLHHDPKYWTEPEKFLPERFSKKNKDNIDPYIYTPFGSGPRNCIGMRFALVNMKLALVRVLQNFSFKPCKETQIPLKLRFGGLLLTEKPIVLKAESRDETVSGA
Sequence of Cytochrome P450 3A4 (Homo sapiens) (P08684 whole entry, looked up): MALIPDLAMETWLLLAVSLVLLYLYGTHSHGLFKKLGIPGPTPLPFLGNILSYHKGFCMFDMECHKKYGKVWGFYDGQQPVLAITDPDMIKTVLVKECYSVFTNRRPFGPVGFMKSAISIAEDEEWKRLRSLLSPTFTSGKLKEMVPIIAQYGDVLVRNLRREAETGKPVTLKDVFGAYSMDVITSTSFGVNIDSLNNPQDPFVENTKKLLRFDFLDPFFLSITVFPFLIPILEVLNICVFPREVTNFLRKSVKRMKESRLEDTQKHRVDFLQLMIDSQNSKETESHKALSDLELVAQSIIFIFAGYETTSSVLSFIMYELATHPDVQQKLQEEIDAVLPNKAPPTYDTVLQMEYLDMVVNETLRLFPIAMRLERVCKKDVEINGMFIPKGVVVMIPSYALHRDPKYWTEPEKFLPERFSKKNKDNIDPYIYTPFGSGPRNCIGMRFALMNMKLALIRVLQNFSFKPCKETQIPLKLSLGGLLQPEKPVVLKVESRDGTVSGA
Sequence of Hypoxia-inducible factor 1-alpha (Homo sapiens) (Q16665 whole entry, looked up): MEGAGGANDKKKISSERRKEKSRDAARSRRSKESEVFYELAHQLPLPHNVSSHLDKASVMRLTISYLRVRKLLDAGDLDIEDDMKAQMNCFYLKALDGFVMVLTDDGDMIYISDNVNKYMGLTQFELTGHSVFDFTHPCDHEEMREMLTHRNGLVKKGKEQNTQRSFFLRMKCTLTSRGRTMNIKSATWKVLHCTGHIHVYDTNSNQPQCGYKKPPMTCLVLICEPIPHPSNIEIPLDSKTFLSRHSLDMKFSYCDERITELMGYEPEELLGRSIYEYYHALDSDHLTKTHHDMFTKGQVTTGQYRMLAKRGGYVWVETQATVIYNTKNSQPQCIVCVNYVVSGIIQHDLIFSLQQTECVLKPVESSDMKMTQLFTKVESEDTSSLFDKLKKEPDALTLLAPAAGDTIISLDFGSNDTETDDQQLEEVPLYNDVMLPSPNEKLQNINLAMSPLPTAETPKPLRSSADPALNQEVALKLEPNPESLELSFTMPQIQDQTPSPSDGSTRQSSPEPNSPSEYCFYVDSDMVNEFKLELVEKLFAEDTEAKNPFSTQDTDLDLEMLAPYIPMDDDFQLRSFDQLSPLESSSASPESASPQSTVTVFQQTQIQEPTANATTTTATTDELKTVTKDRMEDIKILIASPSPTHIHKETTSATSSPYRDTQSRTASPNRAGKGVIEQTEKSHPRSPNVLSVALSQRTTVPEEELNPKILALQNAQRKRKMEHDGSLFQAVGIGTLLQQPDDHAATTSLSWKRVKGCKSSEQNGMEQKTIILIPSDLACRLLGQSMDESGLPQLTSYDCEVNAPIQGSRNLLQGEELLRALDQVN

Clc1ccc(C(Cl)(Cl)Cl)cc1
inactive: all assays above

C1CC2OC2CC1C1CO1 (stereo not drawn)
not listed: [20]
inactive: all other assays above

Cc1ccccc1O
not listed: [16] | [20]
inactive: all other assays above

CCCCCCCCCC[N+](C)(C)CCCCCCCCCC
inactive: [3] | [6] | [7] | [8] | [10] | [14] | [15] | [16]
active: [1] 63.1 µM | [2] 74 µM | [4] 94.6 µM | [5] 80.9 µM | [9] 25.5 µM | [11] 74.5 µM | [12] 83.7 µM | [13] 83.7 µM | [17] 82.7 µM | [18] 77.4 µM | [19] 50 µM

CCOC(=O)C(O)(c1ccc(Cl)cc1)c1ccc(Cl)cc1
active: [6] 50 µM | [9] 50 µM
not listed: [20]
inactive: all other assays above

C=CC(=O)NCNC(=O)C=C
active: [8] 50 µM | [11] 12.7 µM | [17] 15.6 µM | [20] 50 µM
not listed: [9]
inactive: all other assays above

Nn1cnnc1
not listed: [9] | [16]
inactive: all other assays above

CCOP(=S)(OCC)SCSC(C)(C)C
active: [6] 16.5 µM | [7] 2.83 µM | [8] 50 µM | [10] 16.3 µM | [18] 14.7 µM
not listed: [5] | [9] | [16] | [20]
inactive: all other assays above

Cc1ccccc1[N+](=O)[O-]
not listed: [9] | [16]
inactive: all other assays above

O=C(O)C(F)(F)C(F)(F)C(F)(F)C(F)(F)C(F)(F)C(F)(F)C(F)(F)C(F)(F)C(F)(F)F
active: [1] 75.8 µM | [2] 17 µM | [3] 76.1 µM | [5] 11.5 µM | [6] 80.3 µM | [7] 94.1 µM | [8] 33.7 µM | [10] 27.6 µM | [11] 35.5 µM | [12] 85.4 µM | [13] 19.4 µM | [15] 74.8 µM | [18] 34 µM | [19] 89.8 µM
inactive: [4] | [14] | [17]

Clc1ccc(Cl)cc1
not listed: [9] | [16] | [20]
inactive: all other assays above

C=CC(N)=O
not listed: [1] | [9] | [16] | [20]
inactive: all other assays above

ClC1=C(Cl)[C@]2(Cl)[C@@H]3[C@@H](Cl)[C@H]4O[C@H]4[C@@H]3C1(Cl)C2(Cl)Cl
active: [1] 1.35 µM | [6] 1.77 µM | [8] 50 µM | [10] 13.3 µM | [11] 82.5 µM | [18] 18.4 µM
not listed: [9] | [16] | [20]
inactive: all other assays above
